# This is a sample that favours compounds with a hit; in the whole collection about 2.7% have one here.
# CHT inh – inhibits the human high affinity choline transporter; CHT-expressing cells, membrane potential dye, choline response; hits give low values; B-score at 10 µM; 310,000 tested, 0.86% active; AID 488975;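 active = B-score over 3 SD under the library average, and starting fluorescence ratio not unusually high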;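 also: choline stimulus applied at its EC90 after an EC20 pre-addition; B-score computed on integrated fluorescence ratio after choline addition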
# IDE act – activators of human insulin-degrading enzyme in cells; activation, % at 5.96 µM; 340,000 tested, 0.073% active; HEK cells, FAbeta-B cleavage, fluorescence polarization; 0% vehicle, 100% cell-free pure enzyme wells; P14735; AID 493087;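 active = activation above the mean of all tested compounds plus 3 SD, set per screening campaign, cut at about 17% in these data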
# Target sequence (P14735 whole entry, looked up): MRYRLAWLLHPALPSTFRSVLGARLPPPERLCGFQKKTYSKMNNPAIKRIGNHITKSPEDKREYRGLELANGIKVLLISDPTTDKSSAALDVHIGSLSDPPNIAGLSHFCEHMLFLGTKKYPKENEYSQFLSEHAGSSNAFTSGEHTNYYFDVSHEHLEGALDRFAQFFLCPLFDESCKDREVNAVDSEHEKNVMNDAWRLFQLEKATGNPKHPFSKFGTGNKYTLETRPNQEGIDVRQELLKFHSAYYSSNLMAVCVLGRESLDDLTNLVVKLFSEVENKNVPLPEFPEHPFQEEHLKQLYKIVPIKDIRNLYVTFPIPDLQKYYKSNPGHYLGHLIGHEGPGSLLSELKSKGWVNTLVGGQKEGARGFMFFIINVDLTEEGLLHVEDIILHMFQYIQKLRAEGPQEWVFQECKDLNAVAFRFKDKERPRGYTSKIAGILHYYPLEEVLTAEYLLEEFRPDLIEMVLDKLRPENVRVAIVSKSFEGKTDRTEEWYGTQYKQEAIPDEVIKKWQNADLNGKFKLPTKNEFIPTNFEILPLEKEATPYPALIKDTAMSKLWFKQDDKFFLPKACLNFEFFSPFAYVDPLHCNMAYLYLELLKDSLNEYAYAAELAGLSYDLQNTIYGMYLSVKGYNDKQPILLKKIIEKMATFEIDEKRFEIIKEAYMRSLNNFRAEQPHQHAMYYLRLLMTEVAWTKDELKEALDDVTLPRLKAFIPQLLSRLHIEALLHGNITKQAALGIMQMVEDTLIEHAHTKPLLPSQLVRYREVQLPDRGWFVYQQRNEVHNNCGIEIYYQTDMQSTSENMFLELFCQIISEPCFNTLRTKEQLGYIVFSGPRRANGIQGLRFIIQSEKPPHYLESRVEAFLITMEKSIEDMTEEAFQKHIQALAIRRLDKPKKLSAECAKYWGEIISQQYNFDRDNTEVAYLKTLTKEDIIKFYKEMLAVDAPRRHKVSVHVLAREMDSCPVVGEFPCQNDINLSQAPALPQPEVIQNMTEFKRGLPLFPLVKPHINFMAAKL
# TMEM16A act – activators or potentiators of mouse TMEM16A chloride channel; 340,000 tested, 0.3% active; B-score at 10 µM; HEK293 TMEM16A/YFP-H148Q/I152L, iodide quench fluorescence; hits give low values; Q8BHY3;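 active = fluorescence-ratio B-score plate-corrected deviation score at least 3 library SD below zero, with starting fluorescence score within 5 deviations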;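 also: channel opened by trigger with iodide after compound preincubation; score built on the fluorescence ratio of max minus min over baseline; more negative score means more quench and so TMEM16A activation or potentiation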
# CHT PAM – allosteric activators of human choline transporter CHT; B-score at 10 µM; 310,000 tested, 0.49% active; CHT-expressing cells, membrane potential dye, choline EC20; hits give high values; LV-AA mutant CHT in HEK293 cells; Q9GZV3;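 active = initial fluorescence not abnormally high and integrated response B-score, plate-corrected, over 3 SD above library mean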
# ANO1 block – mouse TMEM16A channel inhibition, primary screen; Q8BHY3; HEK293 TMEM16A/YFP iodide influx fluorescence, ionomycin; normalized B-score (activity score, 25-100; higher = stronger inhibition) at 10 µM; 310,000 tested, 1.2% active;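 active = ratio plate-corrected score three or more library SD toward inhibition, starting fluorescence score within five deviations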;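 also: score derived from kinetic fluorescence span divided by baseline fluorescence per well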
# IDE inh – cellular human IDE inhibition; HEK cells, FAbetaB cleavage, fluorescence polarization; AID 434962; P14735; inhibition, % at 5.59 µM; 320,000 tested, 0.41% active;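 active = percent inhibition above the average of all tested compounds plus 3 SD, set per screening campaign, cut at about 16% in these data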;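 also: IDE supplied by intact live HEK cells; FP after avidin binding of uncleaved biotin substrate so inhibition keeps polarization high; 0% = DMSO wells and 100% = 60 µM reference IDE inhibitor Ii1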
# IDE cell inh cf – confirmation of human insulin-degrading enzyme inhibitors in cells; shares compounds with IDE inh; HEK cells, FAbetaB cleavage, fluorescence polarization; inhibition, % at 5.59 µM; 1,200 tested, 51% active; AID 435028;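 active = mean inhibition across triplicate wells above the cutoff set by the earlier primary insulin-degrading enzyme screen, cut at about 16% in these data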;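 also: 0% = DMSO wells and 100% = 60 µM reference IDE inhibitor Ii1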
# HEK cytotox – counter-screen for IDE inhibitors: cytotoxicity in HEK cells. shares compounds with IDE inh. HEK293 cytotoxicity, ATP luminescence. inhibition, % at 5.59 µM. 1,200 tested, 28% active; in the data active = inhibition above about 22%;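 also: 0% = vehicle wells and 100% = reference cytotoxic drug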
# The depositor's hits bear a star; i = inactive; . = no result given.
SMILES,CHT inh,IDE act,TMEM16A act,CHT PAM,ANO1 block,IDE inh,IDE cell inh cf,HEK cytotox
O=C(NNC(=O)C1C2C=CC(C2)C1C(=O)O)c1cc(Cl)ccc1O (configuration not stated),i,0,i,i,i,.,.,.
COc1ccccc1C(=O)COC(=O)C(CCSC)NC(=O)COc1ccccc1 (configuration not stated),i,1,i,i,i,2,.,.
COc1cc(/C=C/c2nc3ccccc3s2)cc(OC)c1O,i,-101,-6.9*,i,i,142*,103*,16
Cc1ccc(OCCSc2nnc(-c3cccs3)n2C)cc1,i,-20,i,i,i,20*,8,6
CN(C(=O)c1cccc(NC(=O)Cc2ccc(NC(=O)C3CCCN(C(=O)C4CCCC4)C3)cc2)c1)C1CCCCC1 (configuration not stated),.,2,.,.,.,.,.,.
CCn1cc(/C=C/c2cc[n+](C)cc2)c2ccccc21,i,-16,i,i,i,52*,83*,79*
O=C(Nc1ccccc1Cl)N1CCCN(c2nc(-c3ccccc3)ns2)CC1,i,-15,i,i,i,21*,8,31*
CCOC(=O)c1ccc(NC(=O)c2ccc(CN3CCOCC3)cc2)cc1,i,1,i,i,i,12,.,.
Cc1cccn2c(=O)c3cc(C#N)c(=NC(=O)c4ccncc4)n(CCCOC(C)C)c3nc12,i,8,i,i,i,4,.,.
O=C(Nc1ccc2c(c1)OCO2)C1CC(c2cccc(Br)c2)=NO1 (configuration not stated),i,2,i,i,i,3,.,.
O=C(COc1ccc(S(=O)(=O)N2CCOCC2)cc1)N1CCN(c2ccccc2)CC1,i,-11,i,i,i,21*,10,22*
CC1=CC(C)(C)Nc2ccc(OC(=O)c3cccnc3)cc21,i,2,i,i,i,22*,33*,103*
COc1cc(Cl)c(C)cc1NC(=O)CCN1C(=O)NC(C)(C)C1=O,.,-1,i,.,.,.,.,.
COc1cccc(NC(=O)CCC2CCN(C(=O)C3CC=CCC3)CC2)c1 (configuration not stated),i,0,i,i,i,-1,.,.
COc1ccc(-c2csc3nc(C)nc(N4CCN(C(C)=O)CC4)c23)cc1OC,i,-1,i,i,i,-4,.,.
COc1cccc(OC)c1OCCCCN1CCC(Cc2ccccc2)CC1,i,2,i,i,i,2,.,.
COc1ccc(-c2ncc3ccccn23)cc1,i,4,i,i,i,5,.,.
CCC(=O)NC(c1ccc(C)cc1)c1cc([N+](=O)[O-])c2cccnc2c1O (configuration not stated),i,6,i,i,i,33*,1,39*
Cn1c(SCCOc2ccc(Cl)cc2)nnc1-c1ccncc1,i,-48,i,i,i,44*,15,16
O=C(c1ccc(OCC2CCCO2)cc1)N1CCN(S(=O)(=O)c2cccc(F)c2)CC1 (configuration not stated),.,0,i,.,.,.,.,.
CCCCn1c(N)c(N(CCOC)C(=O)c2cc(Cl)nc3ccccc23)c(=O)[nH]c1=O,i,1,i,i,i,-4,.,.
Cc1ccc(-c2ccccc2NC(=O)CS(=O)CC(=O)Nc2ccc(C)c(Cl)c2)o1 (configuration not stated),i,-8,i,i,i,26*,5,7
CCOC(=O)c1sc2nc(C)nc(NCc3ccc(Cl)cc3)c2c1C,i,-4,i,i,i,9,.,.
COc1ccc(NC(=O)c2cccc(-c3ccc(O)cc3)c2)cn1,i,2,i,i,i,3,.,.
COc1ccc(C(=O)c2nccc3cc(OC)c(OC)cc23)cc1OC,.,4,i,.,.,10,.,.
SMILES,CHT inh,IDE act,TMEM16A act,CHT PAM,ANO1 block,IDE inh,IDE cell inh cf,HEK cytotox
COc1ccccc1CCNC(=O)C(=O)NCCC1CCCCN1S(=O)(=O)c1ccccc1 (configuration not stated),i,-12,i,i,i,16*,2,21
Oc1sc(C=Nc2ccccc2)c2ccccc12,i,-31,i,i,i,26*,30*,9
CN(C)S(=O)(=O)c1ccc2c(c1)/C(=C/c1cc3c([nH]1)CCCC3)C(=O)N2,i,-90,i,i,i,45*,105*,15
CN(CC(=O)Nc1ccc2c(c1)CCC2)CC(=O)Nc1ccccc1Br,i,-5,i,i,i,19*,4,8
CCOc1ccc2[nH]c3c(NCCc4ccc(OC)c(OC)c4)ncnc3c2c1,i,-25,i,i,i,17*,9,41*
Cn1c(SCC(=O)Nc2ccccc2Oc2ccccc2)nnc1C1CC1,.,0,i,.,.,3,.,.
Cc1ccccc1NC(=O)CC1C(=O)Nc2ccccc2N1CC(=O)N(C)C1CCS(=O)(=O)C1 (configuration not stated),.,5,i,.,.,-4,.,.
Cc1ccc(NC(=O)/C=C/c2ccc(S(=O)(=O)N3CCOCC3)cc2)cc1S(=O)(=O)N(C)C,.,2,.,.,.,.,.,.
C=CCOC(=O)C1=C(C)OC(N)=C(C#N)C1c1ccoc1 (configuration not stated),i,-18,i,i,i,45*,40*,5
COc1cc(C(=O)OCC(=O)Nc2ccc3c(c2)OC(F)(F)O3)ccc1OCc1c(C)noc1C,i,1,i,i,i,17*,3,7
Cc1ccc(CN2CCN(Cc3cn(C(C)C)c4ccccc34)CC2CCO)o1 (configuration not stated),i,0,i,i,i,3,.,.
O=C(C1=C[C@H](c2coc3ccccc3c2=O)C[C@H](OCCCCO)O1)N1CCN(Cc2ccc3c(c2)OCO3)CC1,i,-6,i,i,i,17*,2,17
O=C(Nc1nc2ccccc2[nH]1)C1CCCO1 (configuration not stated),i,0,i,i,i,-2,.,.
CN(C)c1ccc(/C=C/C(=O)c2cccc(Br)c2)cc1,i,-172,i,i,i,107*,110*,26*
Oc1cccc2ccc(Nc3ccccn3)nc12,i,-17,i,i,i,25*,10,45*
O=C1c2ccccc2-c2onc3ccc(NCc4ccco4)c1c23,i,-4,i,i,i,20*,91*,27*
CCOc1ccc(NC(=O)c2ccccn2)cc1,i,2,i,i,i,17*,10,27*
CC(Oc1ccc2c(-c3ccccc3)cc(=O)oc2c1)C(=O)O (configuration not stated),i,2,i,i,i,0,.,.

# Compound activity (PubChem)
